Screening data (PubChem)
KB-V1 cytotox – qHTS assay for MDR1-selective chemotherapeutics: Primary screen using the drug-selected MDR subline cells KB-V1; KB-V1 MDR cells viability, CellTiter-Glo, 72 h; Potency, µM (highest dose often 46.1 µM), usual class: cytotoxic; actives 3.4% (n = 400,000); AID 1347076, 2019; also: nearly all actives have a fitted effect of over 60% in size
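Readout: CellTiter-Glo luminescence, 10 min after addition. Cells: KB-V1 MDR subline, 72 h at 37 degrees C with compound. Analysis: corrected, normalized data fitted to concentration-effect curves.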
D3 antag – qHTS of D3 Dopamine Receptor Antagonist: qHTS; actives 2.5% (n = 360,000); D3R cells, DiscoveRx beta-arrestin luminescence, antagonist mode; active compounds read low; AID 652054, 2013; D(3) dopamine receptor (Homo sapiens), P35462; max response, negative = inhibition, %; in the data active = max response below about -50%; inconclusive = no clear call, values can overlap the other calls
Target sequence (P35462 whole entry, looked up): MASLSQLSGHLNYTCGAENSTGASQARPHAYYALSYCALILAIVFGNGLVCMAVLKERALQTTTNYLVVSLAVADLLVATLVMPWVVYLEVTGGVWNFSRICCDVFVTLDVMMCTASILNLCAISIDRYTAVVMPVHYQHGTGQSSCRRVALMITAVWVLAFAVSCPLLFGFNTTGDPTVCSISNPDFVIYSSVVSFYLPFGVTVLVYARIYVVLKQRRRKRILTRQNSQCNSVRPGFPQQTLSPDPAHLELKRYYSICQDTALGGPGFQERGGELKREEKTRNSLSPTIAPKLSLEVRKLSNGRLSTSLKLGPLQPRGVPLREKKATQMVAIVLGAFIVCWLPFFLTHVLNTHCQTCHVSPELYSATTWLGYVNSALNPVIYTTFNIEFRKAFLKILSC
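Cells expressing the human receptor were seeded at 1500 cells/well, incubated overnight at 37 degrees C in 5% CO2, then exposed to library compounds with dopamine controls for 90 minutes at 37 degrees C before luminescent detection.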
DRD3 agonist – qHTS of D3 Dopamine Receptor Agonist: qHTS. AID 652048, 2013. D3R DiscoveRx beta-arrestin cells, luminescence, 90 min. max activation, %. D(3) dopamine receptor (Homo sapiens), P35462. actives 0.58% (n = 410,000); in the data active = max activation above about 30%
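Agonist mode: compounds and dopamine controls were applied to plated cells for 90 min at 37 degrees C after an overnight attachment at 1500 cells/well. Luminescent read-out followed 30 - 60 minutes at room temperature with DiscoveRx detection reagent.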
SW480 rerep – A quantitative high throughput screen for small molecules that induce DNA re-replication in SW480 colon adenocarcinoma cells; SW480 DNA re-replication, Hoechst DNA content imaging, 48 h; Potency, µM (highest dose often 46.1 µM), most hits filed as activators; actives 1.8% (n = 340,000); also: nearly all actives have a fitted effect of over 55% in size
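Readout is total intensity of Hoechst-stained nuclei, excited at 405 nm and collected at 500-530 nm. Compound treatment lasted 48 hr at 37 C in 5% CO2 before staining.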
KB-3-1 tox – qHTS assay for MDR1-selective chemotherapeutics: Primary screen using the parental adenocarcinoma cell KB-3-1 | KB-3-1 viability, CellTiter-Glo ATP luminescence, 72 h | Potency, µM (titrated, usually from 46.1 µM), hits mostly cytotoxic | actives 1.4% (n = 400,000) | AID 1347075, 2019; also: nearly all actives have a fitted effect of over 60% in size
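KB-3-1 parental drug-naive adenocarcinoma cells in DMEM/10% FBS, incubated 72 h at 37 C with pin-transferred compounds across a concentration series. Viability by CellTiter-Glo luminescence; concentration-response curves fitted after normalization.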
MCF10A rereplic – A quantitative high throughput screen for small molecules that induce DNA re-replication in MCF 10a normal breast cells; actives 2.9% (n = 350,000); Potency, µM (titrated, usually from 46.1 µM), usual class: activators; MCF 10A DNA re-replication, Hoechst nuclear intensity, 48 h; also: nearly all actives have a fitted effect of over 50% in size
Of the large screens only hits and unclear results are named; the others gave an inactive call; ! = not active in a repeat. Rows were chosen to be rich in hits. Some 8.9% of all compounds tested hit in one or more screens of this group. Unless noted, calls follow the shape of the dose curve; as a rule, active = well fitted curve in the direction sought with a large enough effect; inconclusive = small, poorly fitted or top-dose-only effect, or another doubt; inactive = no such curve, though single readings can be large; an effect the other way counts as inactive or inconclusive.

C[C@H]1COC2=C1C(=O)C(=O)c1c2ccc2c1CCCC2(C)C	SW480 rerep inconclusive, KB-3-1 tox inconclusive, MCF10A rereplic 18.4µM
O=C(Nc1ccc2c(c1)OCCO2)c1cccn(Cc2cccc(F)c2)c1=O	none (no result: D3 antag, SW480 rerep, MCF10A rereplic)
CC(C)CCOP(=O)(c1ccc(N(C)C)cc1)C(O)c1ccc(Cl)cc1Cl (configuration not stated)	KB-V1 cytotox inconclusive, SW480 rerep inconclusive, KB-3-1 tox inconclusive, MCF10A rereplic inconclusive
Cc1cc(C)cc(NC(=O)CN2C(=O)CN=C(c3ccccc3)c3cc(Cl)ccc32)c1	none (no result: KB-V1 cytotox, D3 antag, SW480 rerep, KB-3-1 tox, MCF10A rereplic)
CN(C)Cc1ccccc1OC(=O)N(C)C	none
CN(C)C(=O)Oc1ccc(Cl)c2ccccc12	none
CN1[C@H]2CC[C@@H]1[C@@H](C(=O)O)[C@@H](OC(=O)c1ccccc1)C2	none (no result: KB-V1 cytotox, D3 antag, SW480 rerep, KB-3-1 tox, MCF10A rereplic)
Cc1ccc(NC(=O)N(Cc2ccc3c(c2)OCO3)C2CCN(Cc3ccccc3)CC2)cc1Cl	KB-3-1 tox inconclusive (no result: D3 antag, SW480 rerep, MCF10A rereplic)
NC(=O)c1c(Br)n(C2OC(CO)C(O)C2O)c2ncnc(N)c12 (configuration not stated)	KB-V1 cytotox 9.2µM, SW480 rerep inconclusive, KB-3-1 tox 4.1µM, MCF10A rereplic 2.3µM
CCN1CCCC(OC(=O)C(c2ccccc2)c2ccccc2)C1 (configuration not stated)	D3 antag -53, SW480 rerep inconclusive, MCF10A rereplic inconclusive
CN1C(=O)C(=Cc2ccc(OCCN(C)c3ccccn3)cc2)C(=O)N(C)C1=O	KB-V1 cytotox inconclusive, MCF10A rereplic 0.411µM
Oc1ccc(Br)cc1CN1CCN(c2ccccc2)CC1	KB-V1 cytotox 16µM, D3 antag -95
CCN1CCN(Cc2cc(Br)cc(Br)c2O)CC1	D3 antag inconclusive, MCF10A rereplic inconclusive
NC(=O)C[N+]1(CC#CC(O)(c2ccccc2)c2ccccc2)CCCC1	MCF10A rereplic inconclusive
CCOC(=O)c1cnc(SCc2ccc(Cl)c(Cl)c2)nc1N1CC1	KB-V1 cytotox 8.2µM, D3 antag inconclusive, SW480 rerep 4.11µM, MCF10A rereplic 13µM
Cc1cc(C)c(C(=O)CN2CCOCC2)c(C)c1	SW480 rerep 9.2µM, MCF10A rereplic 8.2µM
CCOP(=O)(/C(C#N)=C(\C)O)c1ccccc1 (configuration not stated)	none
C[C@H]1CC2C3CC=C4C[C@@H](O)CC[C@]4(C)C3CC[C@]2(C)[C@H]1O (some centres not stated)	KB-V1 cytotox 18.4µM, MCF10A rereplic inconclusive
CCOC(=O)C(C#N)=C(c1ccccc1)c1ccccc1	MCF10A rereplic inconclusive (no result: KB-V1 cytotox, D3 antag, KB-3-1 tox)
CC(N)C(=O)NC1C2C(=C(O)CC(O)C2O)C(=O)OC1(C)C(Cl)Cl (configuration not stated)	KB-V1 cytotox 18µM, SW480 rerep inconclusive, KB-3-1 tox 2.1µM, MCF10A rereplic inconclusive
CC(C)N1CCN(Cc2cccc([N+](=O)[O-])c2)CC1	D3 antag inconclusive, SW480 rerep 1.8µM
O=Cc1cn(Cc2ccc(Br)cc2)c2ccccc12	KB-V1 cytotox inconclusive, KB-3-1 tox 10µM
CCOP(=O)(OCC)c1nc(-c2ccc(F)cc2)oc1NCc1ccccc1	MCF10A rereplic 4.1µM
N#Cc1c(Br)n(C2OC(CO)C(O)C2O)c2ncnc(N)c12 (configuration not stated)	KB-V1 cytotox inconclusive, DRD3 agonist 38, SW480 rerep inconclusive, KB-3-1 tox inconclusive, MCF10A rereplic inconclusive
CCc1ccc(CN2CCN(Cc3cc(Br)ccc3O)CC2)cc1	KB-V1 cytotox inconclusive, D3 antag -80, SW480 rerep inconclusive, MCF10A rereplic inconclusive
COc1cc2c(cc1OC)C(C)NCC2 (configuration not stated)	none
N#Cc1ccccc1Cn1cc(C(=O)c2cccs2)c2ccccc21	KB-V1 cytotox inconclusive
CCOc1ccc(OCC)c(NC(=O)CN2CCN(c3ccc(C)cc3C)CC2)c1	MCF10A rereplic inconclusive
COc1cc([N+](=O)[O-])c2nc(C)ccc2c1[N+](=O)[O-]	KB-V1 cytotox inconclusive, SW480 rerep 15µM, MCF10A rereplic inconclusive
COc1ccc(NC(=O)CN2C(=O)CN=C(c3ccccc3)c3ccccc32)c(OC)c1	none (no result: KB-V1 cytotox, D3 antag, SW480 rerep, KB-3-1 tox, MCF10A rereplic)
COc1cc([N+](=O)[O-])c2ncccc2c1[N+](=O)[O-]	KB-V1 cytotox 16µM, KB-3-1 tox inconclusive (no result: SW480 rerep, MCF10A rereplic)
Nc1ccc2ccccc2c1	none
COc1cc2c(cc1O)CC1c3c(cc(O)c(OC)c3-2)CCN1C (configuration not stated)	none
CCOC(=O)[C@]12Cc3cc(Cl)ccc3[C@H]1N(Cc1ccccc1)C(=O)c1ccccc12	KB-V1 cytotox 23µM!, D3 antag inconclusive, KB-3-1 tox inconclusive
CC(O)(CS(=O)(=O)c1ccccc1)C(=O)Nc1cccc(C(F)(F)F)c1 (configuration not stated)	KB-V1 cytotox 21µM
Cc1ccc(N2C(=O)CC(=O)NC2=O)cc1	none
CN(C)CCc1c[nH]c2cccc(OP(=O)(O)O)c12	none (no result: KB-V1 cytotox, D3 antag, SW480 rerep, KB-3-1 tox, MCF10A rereplic)
COC(=O)C1=C(c2ccc(F)cc2OCc2ccccc2)C[C@@H]2CC[C@H]1N2C(=O)NCc1ccc(F)cc1	SW480 rerep 0.52µM, KB-3-1 tox inconclusive, MCF10A rereplic inconclusive
Cc1nc2cc(OC(=O)N(C)Cc3cccc(-c4ccncc4)c3)ccc2s1	DRD3 agonist 32.9, KB-3-1 tox inconclusive (no result: SW480 rerep, MCF10A rereplic)
CCN1CCN(Cc2cc(Br)ccc2O)CC1	D3 antag -73
Cc1ccc(C[n+]2c(-c3ccc(C)cc3)cc(-c3ccc(C)cc3)cc2-c2ccc(C)cc2)cc1	KB-V1 cytotox inconclusive, SW480 rerep inconclusive, KB-3-1 tox 5.8µM, MCF10A rereplic 23µM
COC(=O)C1=CO[C@@H](OC2OC(CO)C(O)C(O)C2O)[C@@H]2C(CO)=CC[C@H]12 (some centres not stated)	KB-V1 cytotox inconclusive
COc1cccc(C2CC3C(=O)C=CC2N3Cc2ccccc2)c1 (configuration not stated)	KB-V1 cytotox inconclusive, SW480 rerep inconclusive, KB-3-1 tox inconclusive, MCF10A rereplic inconclusive
NCc1cccnc1	none (no result: KB-V1 cytotox, D3 antag, KB-3-1 tox)
Nc1ccccc1N=Cc1c(O)n(CCC2=CCCCC2)c(=O)[nH]c1=O	D3 antag -87, MCF10A rereplic inconclusive
Clc1ccc(OCC#CCN2CCCCCC2)cc1	D3 antag -91
CCOC(=O)c1c(-n2c(C)cc(/C=C3\C(=O)NC(=O)N(C)C3=O)c2C)sc2c1CCCC2	KB-V1 cytotox 23.1µM, SW480 rerep inconclusive, MCF10A rereplic inconclusive
